According to PubChem BioAssay (NCI):
This is part of a sample that, as a whole, favours compounds with a hit. Of some 79,000 tested, about 15% had one in any assay. A number with no mark means an inactive call. Active and inactive are the calls of the source. No stated cut-off is given here; in the data, active means growth inhibition above about 70%; inactive means the rest.

test: NCI Yeast Anticancer Drug Screen. Data for the rad18 strain (AID 177); details: S. cerevisiae rad18 mutant growth inhibition; at 3.7 µM; hits give high values
In short: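 DNA-repair-defective yeast; compound treatment; growth inhibition scored against vehicle.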

Compound | growth inhibition
CCC/C(Cl)=N\OC(=O)Nc1cccc(C(F)(F)F)c1 | -8%
Clc1ccccc1C1OC1c1ccccc1Cl (stereo not drawn) | -48%
c1ccc2c(c1)c1ncccc1c1nccnc21 | -1%
COc1ccc(OC)c2cc3ccccc3cc12 | 4%
COc1cc(C2c3cc4c(cc3OC(NNc3ccccc3)C2C)OCO4)cc(OC)c1OC (stereo not drawn) | 56%
CCCCCCCCCCCC1=C(O)C(=O)C=C(O)C1=O | -6%
CCCCCCCCCCC1CCC(=O)O1 (stereo not drawn) | 1%
O=[N+]([O-])c1cc(CCl)ccc1CCl | 66%
CCCCCCCCCCNC(=O)OCC | 1%
COc1ccc2c(c1)C(=O)c1ccccc1C2 | -1%
CCC(=O)OCCn1c2nc(=O)[nH]c(=O)c-2nc2cc(C)c(C)cc21 | -1%
Oc1c(Br)cc(Br)cc1C1CCCCC1 | 1%
S=C(N/N=C(/c1ccccc1)c1ccccn1)N1CCCCCC1 | 20%
CNC(=O)OCc1c(COC(=O)NC)c(-c2ccc(-c3ccccc3)cc2)n(C)c1C | -42%
COc1ccccc1/C=C1\Sc2scc(-c3cccc([N+](=O)[O-])c3)[n+]2C1=O | 82% (active)
O=[N+]([O-])c1ccc2c(c1)C(N1CCN(CCO)CC1)Cc1ccc(F)cc1S2 (stereo not drawn) | -5%
Cc1ccc(CCC2=CCCc3c2ccc2ccccc32)cc1 | -1%
O=C(O)C1OC1(c1cccc(Cl)c1)c1ccccc1Cl (stereo not drawn) | -16%
NC(=S)N/N=C\c1nccc2ccccc12 | 3%
Clc1cccc(C(Nc2nncs2)Nc2nncs2)c1Cl | 6%
O=C(OCC=C1CCCC1)c1cc([N+](=O)[O-])cc([N+](=O)[O-])c1 | 2%
O=C(Nc1ccccc1)C(=O)C(C(=O)c1ccccc1)C(c1ccccc1)c1ccccc1 (stereo not drawn) | 10%
N#CN1C2CCC1CC(=O)C2 | -15%
COc1ccccc1C(=O)OCC1CCCN2CCCCC12 (stereo not drawn) | -21%
CCNc1nnc(CSc2nc(-c3ccccc3)c(-c3ccccc3)[nH]2)s1 | 16%
O=C1c2ccccc2-c2n[nH]c3cccc1c23 | -32%

same assay, conditions: S. cerevisiae rad18 mutant growth inhibition; at 11.0 µM; hits give high values

Compound | growth inhibition
CCC/C(Cl)=N\OC(=O)Nc1cccc(C(F)(F)F)c1 | -7%
Clc1ccccc1C1OC1c1ccccc1Cl (stereo not drawn) | -64%
c1ccc2c(c1)c1ncccc1c1nccnc21 | -2%
COc1ccc(OC)c2cc3ccccc3cc12 | 21%
COc1cc(C2c3cc4c(cc3OC(NNc3ccccc3)C2C)OCO4)cc(OC)c1OC (stereo not drawn) | 64%
CCCCCCCCCCCC1=C(O)C(=O)C=C(O)C1=O | 64%
CCCCCCCCCCC1CCC(=O)O1 (stereo not drawn) | -1%
O=[N+]([O-])c1cc(CCl)ccc1CCl | 94% (active)
CCCCCCCCCCNC(=O)OCC | 18%
COc1ccc2c(c1)C(=O)c1ccccc1C2 | 6%
CCC(=O)OCCn1c2nc(=O)[nH]c(=O)c-2nc2cc(C)c(C)cc21 | -1%
Oc1c(Br)cc(Br)cc1C1CCCCC1 | 15%
S=C(N/N=C(/c1ccccc1)c1ccccn1)N1CCCCCC1 | 20%
CNC(=O)OCc1c(COC(=O)NC)c(-c2ccc(-c3ccccc3)cc2)n(C)c1C | -61%
COc1ccccc1/C=C1\Sc2scc(-c3cccc([N+](=O)[O-])c3)[n+]2C1=O | 98% (active)
O=[N+]([O-])c1ccc2c(c1)C(N1CCN(CCO)CC1)Cc1ccc(F)cc1S2 (stereo not drawn) | -3%
Cc1ccc(CCC2=CCCc3c2ccc2ccccc32)cc1 | -2%
O=C(O)C1OC1(c1cccc(Cl)c1)c1ccccc1Cl (stereo not drawn) | 3%
NC(=S)N/N=C\c1nccc2ccccc12 | 39%
Clc1cccc(C(Nc2nncs2)Nc2nncs2)c1Cl | 14%
O=C(OCC=C1CCCC1)c1cc([N+](=O)[O-])cc([N+](=O)[O-])c1 | 21%
O=C(Nc1ccccc1)C(=O)C(C(=O)c1ccccc1)C(c1ccccc1)c1ccccc1 (stereo not drawn) | 22%
N#CN1C2CCC1CC(=O)C2 | -22%
COc1ccccc1C(=O)OCC1CCCN2CCCCC12 (stereo not drawn) | 35%
CCNc1nnc(CSc2nc(-c3ccccc3)c(-c3ccccc3)[nH]2)s1 | 13%
O=C1c2ccccc2-c2n[nH]c3cccc1c23 | -1%

same assay, conditions: S. cerevisiae rad18 mutant growth inhibition; at 33.0 µM; hits give high values

Compound | growth inhibition
CCC/C(Cl)=N\OC(=O)Nc1cccc(C(F)(F)F)c1 | -16%
Clc1ccccc1C1OC1c1ccccc1Cl (stereo not drawn) | -48%
c1ccc2c(c1)c1ncccc1c1nccnc21 | -1%
COc1ccc(OC)c2cc3ccccc3cc12 | 24%
COc1cc(C2c3cc4c(cc3OC(NNc3ccccc3)C2C)OCO4)cc(OC)c1OC (stereo not drawn) | 94% (active)
CCCCCCCCCCCC1=C(O)C(=O)C=C(O)C1=O | 95% (active)
CCCCCCCCCCC1CCC(=O)O1 (stereo not drawn) | 7%
O=[N+]([O-])c1cc(CCl)ccc1CCl | 98% (active)
CCCCCCCCCCNC(=O)OCC | 11%
COc1ccc2c(c1)C(=O)c1ccccc1C2 | 7%
CCC(=O)OCCn1c2nc(=O)[nH]c(=O)c-2nc2cc(C)c(C)cc21 | 7%
Oc1c(Br)cc(Br)cc1C1CCCCC1 | 93% (active)
S=C(N/N=C(/c1ccccc1)c1ccccn1)N1CCCCCC1 | 6%
CNC(=O)OCc1c(COC(=O)NC)c(-c2ccc(-c3ccccc3)cc2)n(C)c1C | -42%
COc1ccccc1/C=C1\Sc2scc(-c3cccc([N+](=O)[O-])c3)[n+]2C1=O | 96% (active)
O=[N+]([O-])c1ccc2c(c1)C(N1CCN(CCO)CC1)Cc1ccc(F)cc1S2 (stereo not drawn) | 0%
Cc1ccc(CCC2=CCCc3c2ccc2ccccc32)cc1 | -2%
O=C(O)C1OC1(c1cccc(Cl)c1)c1ccccc1Cl (stereo not drawn) | 57%
NC(=S)N/N=C\c1nccc2ccccc12 | 97% (active)
Clc1cccc(C(Nc2nncs2)Nc2nncs2)c1Cl | 42%
O=C(OCC=C1CCCC1)c1cc([N+](=O)[O-])cc([N+](=O)[O-])c1 | 95% (active)
O=C(Nc1ccccc1)C(=O)C(C(=O)c1ccccc1)C(c1ccccc1)c1ccccc1 (stereo not drawn) | 41%
N#CN1C2CCC1CC(=O)C2 | -21%
COc1ccccc1C(=O)OCC1CCCN2CCCCC12 (stereo not drawn) | 95% (active)
CCNc1nnc(CSc2nc(-c3ccccc3)c(-c3ccccc3)[nH]2)s1 | 89% (active)
O=C1c2ccccc2-c2n[nH]c3cccc1c23 | 33%
